The text below walks through data of PubChem BioAssay (NCATS).

Test [1] is described as follows: Cell Viability - LYMP1-002 - Assay at 24 hr (AID 993). Further: potency means the concentration at half of the fitted maximal effect. The method, boiled down: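 Human lymphoblastoid LYMP1-002 cells (2500/well) treated 24 h at 37 °C; viability as intracellular ATP by CellTiter-Glo luminescence. Tetraoctylammonium bromide as positive control; AC50 from Hill-equation fits of qHTS concentration-response.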
In test [2] the target is Alpha-galactosidase A (Homo sapiens) (UniProt P06280). Put plainly: Counterscreen for Glucocerebrosidase Inhibitors: qHTS Assay for Human alpha-Galactosidase at pH 4.5 (AID 992). Further: 0% is about no effect. The method, boiled down:
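Concentration-response curves (0.7 nM to 77 uM final) were modeled with the Hill equation to give AC50. Reactions: 2 nM enzyme, 80 uM fluorogenic alpha-galactoside, pH 4.5 citric acid buffer, 20 min, room temperature.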
(In general: Counterscreens check selectivity or assay interference.)

The target in test [3] is alpha-glucosidase (Oryza sativa, rice) (UniProt Q653V4). The test is described as follows: Counterscreen for Glucocerebrosidase Inhibitors: qHTS Assay for Rice alpha-Glucosidase at pH 5.0 (AID 997).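 Further: 0% = full activity with enzyme and -100% = basal without enzyme.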 The method, boiled down: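 Rice alpha-glucosidase (4 nM final) with 400 uM 4-methylumbelliferyl-alpha-D-glucopyranoside in citrate buffer pH 5.0, 20 min at room temperature, stopped at pH 10; fluorescence 365/440 nm, compounds 0.7 nM–77 uM, AC50 from Hill fits.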

Test [4] in a line: qHTS Assay for Lipid Storage Modulators (AID 1519; calls by dose curve; on activity change, negative = inhibition: on the % scale 0 is the no-effect control and ±100 the full control effect). The following applies: Drosophila S3 cells, BODIPY lipid droplet/cell ratio, laser cytometry, cells loaded with oleic acid. The procedure, abridged:
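Cells seeded at 5,000 per well were treated with compounds over a concentration series and loaded with oleic acid (400 uM, as added). Lipid droplet fluorescence (488 nm excitation, 500-530 nm channel) was read by laser-scanning cytometry and normalized to 20 uM Triacsin C.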
For orientation: In qHTS, concentration-response curves come from the screen itself.

In test [5] the target is DNA repair nuclease/redox regulator APEX1 (Homo sapiens) (UniProt P27695). Put plainly: qHTS Validation Assay for Inhibitors of the Human Apurinic/apyrimidinic Endonuclease 1 (APE1) (AID 1705; further: potency means the concentration at half of the fitted maximal effect;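 on activity change, negative = inhibition: TAMRA fluorescence gain over two minutes as APE1 cuts a quenched THF abasic duplex; on the % scale 0 is the no-effect control and ±100 the full control effect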). The procedure, abridged:
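Activity read as rising fluorescence (598 nm emission, 525 nm excitation) from incision of a TAMRA/BHQ-2 duplex carrying a THF abasic site (50 nM). Compound and enzyme sat 15 min at RT before substrate start; signal change between first and third 60-s reads.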

Test [6] can be described thus: Counterscreen for APE1 Inhibitors: Fluorescent Dye Displacement Validation Assay (AID 1707).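 Further: plate controls were ThO with dsDNA and no compound for no effect and ThO without dsDNA for full effect.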 The method, boiled down:
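Assay buffer: Tris-HCl pH7.5 with 50mM NaCl, 2 mM MgCl2, 0.01% Tween-20. Dye 250 nM, duplex 50 nM final. Readout: decrease in ThO endpoint fluorescence, 480 nm excitation, 540 nm emission.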

Test [7] concerns the target Endonuclease 4 (Escherichia coli (strain K12)) (UniProt P0A6C1). Put plainly: Counterscreen for APE1 Inhibitors: qHTS Validation Assay for Inhibitors of Endonuclease IV (AID 1708). Further: on the % scale 0 is the no-effect control and ±100 the full control effect. The method, boiled down:
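qHTS concentration-response format; LOPAC1280 tested under APE1-screen conditions. 2 nM enzyme, 15 min compound preincubation at RT, then 50 nM TAMRA/BHQ-2 abasic substrate; kinetic fluorescence read, three reads at 60 s intervals.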

Test [8] can be described thus: Cell Viability - LYMP2-006 (AID 978). Further: nearly all actives have a fitted effect of over 60% in size. Further: potency means the concentration at half of the fitted maximal effect. The procedure, abridged: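 Potency values are Hill-fit AC50s for decreases in intracellular ATP (CellTiter-Glo luminescence). LYMP2-006 lymphoblastoid cells, 2500 per well, were exposed to compound in complete culture medium for 24 hr at 37 C.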
Test [9] can be described thus: Cell Viability - LYMP2-007 (AID 979).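 Further: cells exposed to compound for 24 h before reading; nearly all actives have a fitted effect of over 60% in size.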 Further: potency means the concentration at half of the fitted maximal effect. The method, boiled down:
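Human lymphoblastoid LYMP2-007 cells (2500/well) preincubated 5 h at 37 C, then treated 24 h at 37 C in complete medium. Viability by CellTiter-Glo ATP luminescence after 30 min at room temperature; AC50 from Hill fits.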

Test [10] is described as follows: Cell Viability - LYMP2-008 (AID 980). Further: nearly all actives have a fitted effect of over 60% in size. Further: potency means the concentration at half of the fitted maximal effect. The method, boiled down:
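LYMP2-008 lymphoblastoid cells (2500/well) plated 5 h, then treated 24 h at 37 C in complete medium. Viability read as intracellular ATP by CellTiter-Glo luminescence after 30 min at room temperature; AC50 from Hill fits.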

The nature of test [11]: Cell Viability - LYMP2-010 (AID 981). Further: nearly all actives have a fitted effect of over 55% in size. Further: potency means the concentration at half of the fitted maximal effect. The method, boiled down: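 Human lymphoblastoid LYMP2-010 cells (2500/well) treated 24 h at 37 C in complete medium; viability read as intracellular ATP by CellTiter-Glo luminescence. AC50 from Hill fits of concentration-response data; tetraoctylammonium bromide positive control.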
The nature of test [12]: Cell Viability - LYMP2-012 (AID 982).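 Further: cellular ATP by luciferase luminescence where a drop means cytotoxicity; cells exposed to compound for one day before reading; nearly all actives have a fitted effect of over 55% in size.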 Further: potency means the concentration at half of the fitted maximal effect.
Test [13] is described as follows: Cell Viability - LYMP2-014 (AID 983). Further: nearly all actives have a fitted effect of over 50% in size. Further: potency means the concentration at half of the fitted maximal effect. The procedure, abridged: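 LYMP2-014 human lymphoblastoid cells, 2500/well, treated 24 h at 37 C in complete medium; viability by CellTiter-Glo ATP luminescence after 30 min at room temperature. AC50 from Hill fits of qHTS concentration-response; tetraoctylammonium bromide positive control.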
The nature of test [14]: Cell Viability - LYMP2-016 (AID 984). Further: nearly all actives have a fitted effect of over 55% in size. Further: potency means the concentration at half of the fitted maximal effect. The procedure, abridged: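 Cytotoxicity was scored by luminescent ATP content (CellTiter-Glo) after 24 h compound exposure at 37 C of a human lymphoblastoid line at 2500 cells/well. Concentration-response data were fitted to the Hill equation for AC50.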
The nature of test [15]: Cell Viability - LYMP2-018 (AID 985).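 Further: compound exposure lasted 24 hr at 37 °C; nearly all actives have a fitted effect of over 50% in size.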 Further: potency means the concentration at half of the fitted maximal effect. The method, boiled down: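 Human lymphoblastoid LYMP2-018 cells, 2500/well, settled 5 hr at 37 C then exposed to compound 24 hr at 37 C; intracellular ATP measured by CellTiter-Glo luminescence. AC50 from Hill-equation concentration-response fits.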
The nature of test [16]: Cell Viability - LYMP2-020 (AID 986). Further: nearly all actives have a fitted effect of over 55% in size. Further: potency means the concentration at half of the fitted maximal effect. The method, boiled down: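 Human lymphoblastoid LYMP2-020 cells (2500/well) preincubated 5 h at 37 C, then treated 24 h at 37 C. Viability measured as intracellular ATP by CellTiter-Glo luminescence after 30 min at room temperature; AC50 from Hill fits.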
Test [17] can be described thus: Cell Viability - LYMP2-022 (AID 987). Further: nearly all actives have a fitted effect of over 55% in size. Further: potency means the concentration at half of the fitted maximal effect. The method, boiled down: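 LYMP2-022 lymphoblastoid cells (2500/well, complete medium) were treated with compounds for 24 hours at 37 C; intracellular ATP was then read by CellTiter-Glo luminescence after 30 min at room temperature. AC50 values were derived from Hill-equation fits.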
A short description of test [18]: Cell Viability - LYMP2-024 (AID 988). Further: nearly all actives have a fitted effect of over 60% in size. Further: potency means the concentration at half of the fitted maximal effect. The method, boiled down:
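Human lymphoblastoid LYMP2-024 cells (2500/well) rested 5 hr, then treated with compound for 24 hr at 37 C in complete medium. Viability was measured as intracellular ATP by CellTiter-Glo luminescence. AC50 values came from Hill-equation fits.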

Test [19] in a line: Cell Viability - LYMP2-026 (AID 989). Further: nearly all actives have a fitted effect of over 50% in size. Further: potency means the concentration at half of the fitted maximal effect. The procedure, abridged:
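Human lymphoblastoid LYMP2-026 cells, 2500/well, exposed to compound 24 h at 37 C in complete medium. Viability as intracellular ATP by CellTiter-Glo luminescence; AC50 from Hill fits of qHTS concentration-response.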

Setting [20] is: measured here: cell count channel max response.
Setting [21] is: measured here: lipid channel max response.

Each structure is given as a SMILES string. Values joined by “and” are separate entries in the source; they are usually repeats but may differ in a detail not shown here. Equal entries are not always repeated. Results filed as inconclusive are left out. Active and inactive are the calls of the source. Unless noted, the call rests on the fitted dose curve; in most records, active means well fitted curve in the direction sought with a large enough effect; inconclusive means small, poorly fitted or top-dose-only effect, or another doubt; inactive means no such curve, though single readings can be large; an effect the other way counts as inactive or inconclusive.

DNA repair nuclease/redox regulator APEX1 (Homo sapiens), sequence (P27695 whole entry, looked up): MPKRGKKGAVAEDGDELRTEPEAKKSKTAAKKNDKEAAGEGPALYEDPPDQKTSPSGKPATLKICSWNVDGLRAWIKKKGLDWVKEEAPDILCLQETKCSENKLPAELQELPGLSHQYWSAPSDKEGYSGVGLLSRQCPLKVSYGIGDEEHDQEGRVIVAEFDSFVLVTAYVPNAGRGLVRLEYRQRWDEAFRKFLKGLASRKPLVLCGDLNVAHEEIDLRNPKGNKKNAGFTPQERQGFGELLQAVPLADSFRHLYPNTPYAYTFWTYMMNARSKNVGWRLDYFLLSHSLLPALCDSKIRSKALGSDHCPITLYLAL
Alpha-galactosidase A (Homo sapiens), sequence (P06280 whole entry, looked up): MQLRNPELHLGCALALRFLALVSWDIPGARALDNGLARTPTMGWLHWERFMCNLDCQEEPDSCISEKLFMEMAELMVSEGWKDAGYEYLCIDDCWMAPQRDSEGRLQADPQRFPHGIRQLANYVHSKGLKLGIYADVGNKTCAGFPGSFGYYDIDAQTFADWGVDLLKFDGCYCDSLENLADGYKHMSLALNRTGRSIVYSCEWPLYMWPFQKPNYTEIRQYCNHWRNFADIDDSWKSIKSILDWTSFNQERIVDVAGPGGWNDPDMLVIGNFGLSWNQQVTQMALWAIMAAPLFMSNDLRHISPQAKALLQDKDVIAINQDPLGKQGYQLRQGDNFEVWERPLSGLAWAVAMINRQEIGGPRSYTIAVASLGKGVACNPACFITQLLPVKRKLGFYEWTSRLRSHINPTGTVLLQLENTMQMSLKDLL

In the case of `Oc1ccc(Cl)cc1Sc1cc(Cl)ccc1O`, the Potency entry in test [1] was “inactive”.
In the case of `C[C@@H]1C(=O)NC2=Nc3cccc(Cl)c3CN21`, the compound was classed as inactive in test [2], in test [3], in [6] and in [7]. Also, the activity change, negative = inhibition in test [4] (at 57.5 µM (top of the series)) is 2.07% (inactive). Further, the max response in test [4] (setting [20]) was -20.8%; in test [4] (setting [21]), -17.8%. Further, the Potency entry in test [5] was “inactive”.
In the case of `Nc1ccc(C(=O)O)cc1`, the Potency result in [8], in test [9], in [10], in test [11], in test [12] and in [13] was “inactive” each time. Further, the Potency result in test [14], in [15], in [16], in test [17], in test [18] and in [19] was “inactive” throughout. Besides, the Potency result in test [1] is “inactive”. For the same compound, in test [4] (at 57.5 µM (top of the series)), the activity change, negative = inhibition is 6.97% (inactive). Also, the values for the max response in [4] (setting [20]) and in test [4] (setting [21]) were 13.3% and 22.6%, respectively.
With `C=C(CC)C(=O)c1ccc(OCC(=O)O)c(Cl)c1Cl`, the Potency in test [11], in test [12], in [14], in test [15], in test [17] and in test [18] was 39.8 µM (active) in each case. The Potency result in test [1] was “inactive”. In addition, the activity change, negative = inhibition in test [4] (at 25.7 µM (top of the series)) was -7.65% (inactive); in [4] (at 57.5 µM (top of the series)), 1.41% (inactive). The max response in test [4] (setting [20]) is 5.62% and 9.96%; in [4] (setting [21]) it was -2.15% and 13.8%.
Consider `CC(C)NC[C@@H](O)COc1cccc2ccccc12`, for which the outcome in test [2], in [3], in test [6] and in [7] was inactive. The activity change, negative = inhibition in test [4] (at 25.7 µM (top of the series)) is -1.02% (inactive) and 0.265% (inactive) and -0.0202% (inactive); in test [4] (at 57.5 µM (top of the series)) it was 2.8% (inactive). The max response is -4.01% [middle of 4 runs] in test [4] (setting [20]) and -1.83% [middle of 4 runs] in test [4] (setting [21]). The Potency in test [5] was 5.01 µM (active).
`Oc1cc(O)c2c(c1)O[C@H](c1ccc(O)c(O)c1)[C@H](O)C2`: the result in test [2] and in test [3] was inactive. The activity change, negative = inhibition in test [4] (at 25.7 µM (top of the series)) was -1.15% (inactive) and 0.397% (inactive). Moreover, the max response in [4] (setting [20]) was -2.18% and -16.1%; in [4] (setting [21]), -4.1% and -15.5%.
In the case of `C=CCc1ccc(O)c(OC)c1`, the Potency result in [8], in test [9], in test [10], in [11], in [12] and in [13] was “inactive” in each case. Besides, the Potency entry in test [14], in test [15], in test [16], in test [17], in test [18] and in [19] was “inactive” in each case. Moreover, in [1], the Potency entry is “inactive”. The activity change, negative = inhibition in [4] (at 57.5 µM (top of the series)) was 13.1% (inactive) and 1.99% (inactive). Also, the max response in test [4] (setting [20]) is 19.8% and 9.66%; in [4] (setting [21]), 40.9% and 11.8%.
Turning to `Oc1c(I)cc(Cl)c2cccnc12`, in [11], the Potency is 50.1 µM (active). Further, the activity change, negative = inhibition was -3.26% (inactive) in test [4] (at 25.7 µM (top of the series)) and 2.97% (inactive) in [4] (at 57.5 µM (top of the series)). The max response in test [4] (setting [20]) was -21.6% and -13.1%; in test [4] (setting [21]), -24.9% and -6.72%.
With `O=c1ccc2ccccc2o1`, the Potency result in [8], in test [9], in [10], in [11], in [12] and in test [13] was “inactive” in each case. For the same compound, the Potency entry in test [14], in test [15], in test [16], in test [17], in test [18] and in test [19] was “inactive” throughout. Further, in test [1], the Potency result was “inactive”.
For `CCCC1O[C@@H]2C[C@H]3[C@@H]4CCC5=CC(=O)C=C[C@]5(C)[C@H]4[C@@H](O)C[C@]3(C)[C@]2(C(=O)CO)O1` (stereo partly specified), the compound was classed as inactive in test [2] and in [3].
On to `N[C@H](CO)C(=O)O`, for which the Potency result in [5] was “inactive”. In addition, the compound was called inactive in [6] and in [7].
Regarding `O=C1OC(c2ccc(O)cc2)(c2ccc(O)cc2)c2ccccc21`, the Potency entry in test [8], in test [9], in test [10], in [11], in test [12] and in test [13] was “inactive” each time. Moreover, the Potency entry in [14], in test [15], in [16], in [17], in test [18] and in test [19] was “inactive” each time. The Potency entry in test [1] is “inactive”.
For the compound `CNCCC(Oc1ccccc1C)c1ccccc1` (stereo unspecified), the activity change, negative = inhibition in [4] (at 57.5 µM (top of the series)) was 2.16% (inactive). Besides, the max response came to 19.1% in [4] (setting [20]) and 23.2% in [4] (setting [21]). Also, in test [5], the Potency entry is “inactive”. The outcome in [6] and in test [7] was inactive.
For `O=C1CCC(c2ccc(-n3ccnc3)cc2)=NN1`, the call in test [2], in test [3], in [6] and in test [7] was inactive. The Potency entry in [5] was “inactive”.
On to `NC(=NCCCCCCN=C(N)/N=C(\N)Nc1ccc(Cl)cc1)/N=C(\N)Nc1ccc(Cl)cc1`, for which the Potency in test [8], in [9], in [10], in [11], in test [12] and in test [13] was 39.8 µM (active) throughout. The Potency was 50.1 µM (active) in test [14]; 39.8 µM (active) in test [15]; 39.8 µM (active) in test [16]; 39.8 µM (active) in test [17]; 39.8 µM (active) in [18]; 50.1 µM (active) in test [19]. Further, the Potency in test [1] is 39.8 µM (active).
